Test results published in PubChem BioAssay AID1949 (Southern Research Institute, 2009).
Screen size: about 100,000 compounds; about 1,600 (1.6%) were called active. About 3% were inconclusive and are not listed. The rule behind the calls is not given here. Only a sample is shown.

assay: Mycobacterium tuberculosis H37Rv growth inhibition, cell based, confirmatory dose response (AID 1949);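 for inhibition: bacteria grown 7 days with compound before Alamar blue readout; 0% = untreated bacteria wells and 100% = bacteria with saturating antibiotic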; details: M. tuberculosis H37Rv growth inhibition; hits give high values

| SMILES | inhibition |
| --- | --- |
| CCOc1ccc(N2C(=O)CC(NCCNC(=O)c3ccc(Cl)cc3)C2=O)cc1 (configuration not stated) | 2.16% (inactive) |
| Cc1cc(C(=O)NC2CCCc3ccccc32)no1 (configuration not stated) | inactive |
| COc1ccc(NC(=O)CSc2nnnn2-c2ccccc2Cl)c(OC)c1 | inactive |
| Cc1sc2ncnc(SCC(=O)NCC3CCCO3)c2c1-c1ccc(Cl)cc1 (configuration not stated) | 2.71% (inactive) |
| CS(=O)(=O)NC1c2cccc3cccc(c23)C1N1CCCCC1 (configuration not stated) | inactive |
| CC1CN(C(=O)C(C)Oc2ccc(Cl)cc2Cl)CC(C)O1 (configuration not stated) | inactive |
| Cc1ccc(-c2nn(C)c(=O)c3ccccc23)cc1CNC(=O)c1cccs1 | inactive |
| Cc1cc(Oc2coc3cc(OCC(=O)Nc4ccccc4)ccc3c2=O)cc(C)c1Cl | inactive |
| COc1cc(C(=O)Nc2ccccc2C(=O)NCCc2ccccc2)cc(OC)c1OC | inactive |
| Cn1nc([N+](=O)[O-])nc1Sc1nnc(-c2ccccc2)o1 | 49.7% (inactive) |
| COc1ccc(-c2cc(C(=O)O)c3cc(Br)ccc3n2)c(OC)c1 | inactive |
| CN1CCCC1c1cccnc1N (configuration not stated) | 1.61% (inactive) |
| COc1ccc(NC(=S)N2CCN(c3ccc(F)cc3)CC2)c(OC)c1 | inactive |
| O=[N+]([O-])c1ccccc1S(=O)(=O)N1CCN(c2ncccn2)CC1 | inactive |
| Cc1ccc(-c2nnc(Nc3cccc(O)c3)c3ccccc23)cc1S(=O)(=O)NC(C)(C)CO | inactive |
| COC(=O)c1cccc(NC(=O)CCN2C(=O)c3ccccc3C2=O)c1 | inactive |
| O=C(c1cc2n(n1)C(C(F)(F)F)CC(c1ccccc1)N2)N1CCCc2ccccc21 (configuration not stated) | inactive |
| Cc1ccc(Nc2nc(CSc3nnc(-c4ccccc4)o3)cs2)cc1 | inactive |
| CCCN1CCN(CCCNC(=S)Nc2ccc(F)cc2)CC1 | inactive |
| COc1ccc(C(=O)Nc2cccc(C(C)=O)c2)cc1I | inactive |
| CC1(C)Cc2nc3sc4c(=O)n(CC(=O)c5ccccc5)cnc4c3cc2CO1 | 0.12% (inactive) |
| CC1(C)NC(=O)N(CCCSc2ccc(Cl)cc2)C1=O | 4.37% (inactive) |

| SMILES | inhibition |
| --- | --- |
| Cc1ccc(NC(=O)c2cccc(F)c2)cc1[N+](=O)[O-] | inactive |
| CC1(C)Cc2nc(N3CCCC3)c(C#N)cc2CO1 | 1.56% (inactive) |
| O=C(NC(=S)Nc1ccc2c(c1)Cc1ccccc1-2)c1ccc(Br)cc1 | inactive |
| CC(=O)c1cccc(NC(=O)N2CCN(C(c3ccccc3)c3ccccc3)CC2)c1 | inactive |
| COc1ccccc1NC(=O)c1c(NC(=O)c2ccccc2C)sc2c1CCCC2 | inactive |
| COc1ccc(Oc2ccc(NS(=O)(=O)c3ccc(NC(C)=O)cc3)cc2)cc1 | 0.37% (inactive) |
| O=C(CNC(=O)C1CCCCC1)NNC(=O)c1ccc(Cl)cc1Cl | inactive |
| O=c1ccc2ccc(OCc3ccc(Br)cc3F)cc2o1 | inactive |
| C=C1C2(C(=O)Nc3ccc(Br)cn3)CCC(C2)C1(C)C (configuration not stated) | 0.92% (inactive) |
| COc1ccc(S(=O)(=O)N(C)CC(=O)NC2CCCCC2)cc1C | 2.13% (inactive) |
| CCn1c(SCC(=O)Nc2cccc(F)c2C)nnc1-c1ccc(OC)cc1 | inactive |
| Cc1ccc(-c2cc(C(=O)NC3=NCCS3)c3cc(Br)ccc3n2)o1 | 3.59% (inactive) |
| Cc1cccc(-n2c(CCc3ccccc3)nnc2SCC(=O)Nc2c(C)cc(C)cc2C)c1 | 7.24% (inactive) |
| O=[N+]([O-])c1ccc(NC(=S)NCCCn2ccnc2)cc1 | inactive |
| COc1ccc(C)cc1N(CC(=O)NCc1ccc(Cl)cc1Cl)S(C)(=O)=O | inactive |
| O=S(=O)(NCCSc1ccccn1)c1ccc(Br)cc1 | 5.4% (inactive) |
| CCCCc1ccc(NC(=O)c2ccc3ccccc3c2)cc1 | 0.83% (inactive) |
| COc1ccc(N2CCN(c3nc(NCCc4ccc(OC)c(OC)c4)nc(N4CCOCC4)n3)CC2)cc1 | 40.6% (inactive) |
| CCCCc1ccc(NC(=S)N2CCN(C(=O)c3ccco3)CC2)cc1 | inactive |
| O=C(c1cccs1)N1N=C(c2cccs2)CC1c1cccs1 (configuration not stated) | inactive |
| CCOc1ccc(C(=O)c2oc3ccccc3c2NC(=O)C2COc3ccccc3O2)cc1 (configuration not stated) | inactive |
| O=C(NCc1ccccn1)Nc1ccc2c(c1)OCO2 | inactive |

| SMILES | inhibition |
| --- | --- |
| Cc1onc(-c2ccccc2Cl)c1C(=O)Nc1nc2ccc(Cl)cc2s1 | inactive |
| COc1ccc2nc(NC(=O)CN3CCCCC3)sc2c1 | 3.2% (inactive) |
| CCSc1nc(-c2cccs2)cc(-c2cccs2)c1C#N | 5.48% (inactive) |
| CCCC(C)c1nnc(NC(=O)CSCc2ccccc2)s1 (configuration not stated) | inactive |
| CC(C)NCC(O)Cn1c2c(c3ccccc31)CCCC2=O (configuration not stated) | inactive |
| CCN(CC)CCCNC(=S)Nc1ccc(Br)cc1 | 1.11% (inactive) |
| CS(=O)(=O)N(CC(=O)Nc1ccccc1C(=O)N1CCCC1)c1cccc(F)c1 | inactive |
| Cc1ccc(CN2CCC(N3CCN(c4ccccc4F)CC3)CC2)cc1 | inactive |
| COc1ccc(S(=O)(=O)N(C(C)=O)c2ccc3oc4c(c3c2)CCCC4)cc1[N+](=O)[O-] | 6.65% (inactive) |
| O=C(CCCCC(=O)NC1=NCCS1)NC1=NCCS1 | 1.73% (inactive) |
| Cc1cc(Cl)ccc1OCC(=O)NCCCn1ccnc1 | inactive |
| COc1ccc(OC)c(NC(=O)c2cccc(F)c2)c1 | inactive |
| CCC(=O)Nc1nnc(SCC(=O)Nc2cccc(Cl)c2)s1 | inactive |
| CC1=CC(c2ccc(Cl)cc2)n2ncnc2N1 (configuration not stated) | inactive |
| Cc1cc(C)c(NC(=O)COc2ccc(-c3ccccc3)cc2)c(C)c1 | 0.67% (inactive) |
| CN1C(=O)C2C(C1=O)N1C(c3cccs3)C3C(=O)N(C)C(=O)C3N1C2c1cccs1 (configuration not stated) | inactive |
| Cc1nnc(SCC(=O)Nc2cccc(Cl)c2Cl)n1-c1ccc(F)cc1 | 32.3% (inactive) |
| Cc1cc(NC(=O)Cc2ccc(Br)cc2)no1 | inactive |
| O=C(CSc1nc2ccccc2[nH]1)Nc1ccc(Cl)cn1 | inactive |
| Cc1c(NC(=O)CSc2nnnn2-c2ccc(O)cc2)c(=O)n(-c2ccccc2)n1C | inactive |
| Cc1ccc(CC(=O)Nc2ccc(S(=O)(=O)N3CCC(C)CC3)cc2)cc1 | inactive |
| COc1cc(S(=O)(=O)NC(c2ccccc2)c2ccccc2)ccc1Cl | inactive |

| SMILES | inhibition |
| --- | --- |
| O=C(CSc1nnc(-c2ccncc2)n1-c1ccccc1)c1ccc(Cl)cc1 | inactive |
| COc1ccc(CC(=O)NC(=S)N2CCOCC2)cc1 | 2.63% (inactive) |
| COc1ccc(Cl)cc1C(=O)Nc1cc(C(F)(F)F)ccc1N1CCOCC1 | inactive |
| C=CCc1cc(OC)ccc1OCCN1CCN(C)CC1 | inactive |
| O=C(c1csc2c1CCCC2)N1CCC2(CC1)OCCO2 | inactive |
| C=CCN(c1ccc(C(=O)Nc2ccccc2-c2ccccc2)cc1)S(C)(=O)=O | inactive |
| CCc1ccc(OC(C)c2nnc(SCC(=O)Nc3ccc(C)c(C)c3)n2CC)cc1 (configuration not stated) | 1.06% (inactive) |
| COc1ccc(OC)c(C2C(C#N)=C(N)OC(c3ccccc3)=C2C#N)c1 (configuration not stated) | inactive |
| Cc1ccc(C(=O)CCC(=O)Nc2ccccc2C)cc1C | inactive |
| Cc1ccc(NC(=O)CSc2nnc(N)s2)cc1 | inactive |
| COc1ccccc1CNC(=O)c1cc(OC)c(OC)cc1OC | 2.59% (inactive) |
| N#Cc1ccc(NC(=S)NCCN2CCOCC2)cc1 | inactive |
| CC(C(=O)Nc1cccc(C(F)(F)F)c1)N(c1ccc(Oc2ccccc2)cc1)S(C)(=O)=O (configuration not stated) | 12.4% (inactive) |
| O=C(C1CCN(C(=S)NC2CC2)CC1)N1CCCCCC1 | inactive |
| Cc1ccc(C(C)C)c(OCC(=O)NNC(=S)NCCc2ccccc2)c1 | inactive |
| COc1ccc(CNC(=O)C2CCCN2CCc2ccccc2)cc1OC (configuration not stated) | 4.85% (inactive) |
| CCOC(=O)c1ccc(NC(=S)NNc2nc(C)cc(C)n2)cc1 | inactive |
| CCOC(=O)C1=C(C)N=c2s/c(=C\c3c4ccccc4cc4ccccc34)c(=O)n2C1c1ccccc1Cl (configuration not stated) | inactive |
| Cc1cc(C)cc(C(=O)Nc2ccc(CN3CCOCC3)cc2)c1 | inactive |
| CC(C)(C)C1(c2ccccc2)NC(=O)NC1=O (configuration not stated) | 0.0333% (inactive) |
| CCN(CC)CC(=O)Nc1ccccc1OC | inactive |
| OCCNCCOc1ccc2ccccc2c1Br | inactive |

| SMILES | inhibition |
| --- | --- |
| N#C/C(=C\C=C\c1ccccc1Cl)c1nc2ccccc2[nH]1 | inactive |
| C=CCn1c(SCC#CCO)nc2ccccc2c1=O | inactive |
| COc1ccccc1CCNC(=O)c1ccc(COCC(F)(F)C(F)F)cc1 | inactive |
| CCCCOc1cccc(C(=O)NC(=S)Nc2cccnc2)c1 | inactive |
| Cc1ccc(SCC(=O)Nc2ccc(S(=O)(=O)Nc3cccc(C(F)(F)F)c3)cc2)cc1 | inactive |
| CCc1ccc(-n2c(C)cc(C=NO)c2C)cc1 | 17.1% (inactive) |
| COc1ccc(S(=O)(=O)N(CC(=O)NC2CC3CCC2C3)c2ccccc2)cc1OC (configuration not stated) | inactive |
| O=C1C2CCCCC2C(=O)N1c1n[nH]c(CCc2ccccc2)n1 (configuration not stated) | inactive |
| CCc1cccc(C)c1NC(=O)CN(c1ccc(C)c(C)c1)S(=O)(=O)c1ccc(Cl)cc1 | inactive |
| COc1ccc(NC(=S)N2CCN(Cc3cccc(F)c3)CC2)c(OC)c1 | inactive |
| O=C(NCc1ccc2c(c1)OCO2)Nc1ccc([N+](=O)[O-])cc1 | inactive |
| c1ccc2c(c1)nc(-c1cscn1)n2Cc1ccc(-c2nn[nH]n2)cc1 | inactive |
| COc1ccc(S(=O)(=O)Nc2cccnc2)cc1C | inactive |
| COc1cc(NC(=O)c2ccc(F)cc2)ccc1NC(=O)C(C)C | inactive |
| O=C(c1cn(-c2ccccc2)nc1-c1cccnc1)n1nnc2ccccc21 | 2.67% (inactive) |
| COc1ccc([N+](=O)[O-])cc1NC(=O)c1cc(-c2ccc(OC)c(OC)c2)nc2ccccc12 | inactive |
| CCCN1CCN(C(=O)c2ccncc2)CC1 | 1.8% (inactive) |
| COc1ccc2c(c1)sc1nc(-c3cc4cccc(OC)c4oc3=O)cn12 | inactive |
| Cc1ccc(OCCSC2=NN2c2cc(C)nc(N)n2)cc1 | inactive |
